Data: PubChem BioAssay AID1851 (National Center for Advancing Translational Sciences (NCATS), 2009)
Where “and” joins values, the source holds several entries; their conditions need not be identical. Equal entries are not always repeated. Among all 16,000 compounds or so, about 5,800 (36%) were called active. Inconclusive results (about 23%) are left out. The call rests on the fitted dose curve; in most records, active means well fitted curve in the direction sought with a large enough effect; inconclusive means small, poorly fitted or top-dose-only effect, or effect the other way; inactive means no such curve, though single readings can be large or run the other way. This is one part of the list. Where a structure was tested more than once in an assay, its records may differ in their call.

Biological target: Cytochrome P450 2C19 (Homo sapiens) (UniProt P33261)
Sequence (P33261 whole entry, looked up): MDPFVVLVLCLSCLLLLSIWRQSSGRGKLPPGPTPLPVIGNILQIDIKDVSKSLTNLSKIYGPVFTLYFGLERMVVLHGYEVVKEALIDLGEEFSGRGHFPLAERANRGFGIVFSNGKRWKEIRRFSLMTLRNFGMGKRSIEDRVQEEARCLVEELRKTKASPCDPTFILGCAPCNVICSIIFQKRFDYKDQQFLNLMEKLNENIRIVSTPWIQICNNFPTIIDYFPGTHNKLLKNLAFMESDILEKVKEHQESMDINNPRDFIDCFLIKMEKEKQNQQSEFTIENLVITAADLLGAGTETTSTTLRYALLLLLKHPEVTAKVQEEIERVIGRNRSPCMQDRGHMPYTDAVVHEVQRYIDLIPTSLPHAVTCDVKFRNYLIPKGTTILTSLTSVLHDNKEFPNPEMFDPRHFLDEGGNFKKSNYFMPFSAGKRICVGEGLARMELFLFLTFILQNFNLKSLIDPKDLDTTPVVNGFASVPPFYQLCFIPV
Experiment: Cytochrome panel assay with activity outcomes
Conditions: recombinant CYP, pro-luciferin dealkylation, luminescence, p450-cyp2c19; series mostly up to 57.1 µM; activity, negative = inhibition: at the top concentration
On the % scale 0 is the no-effect control and ±100 the full control effect.

Structure (SMILES) | activity, negative = inhibition | AC50
CSc1nc2c(c(=O)[nH]1)C(c1ccncc1)C(C(=O)OC(C)C)=C(C)N2 (centres undefined) |  | 1.12 µM (active)
Cc1cccc(Nc2cc(Cl)nc(SCC(=O)O)n2)c1C | -19.1% (inactive) | 
N[C@@H](CO)C(=O)O |  | inactive
Oc1ccc2ccccc2c1CN(Cc1c(O)ccc2ccccc12)C1CCCCC1 |  | 1 µM (active)
COc1ccc(/C=C(\C#N)C(N)=O)c(OC)c1 | 6.18% [at 11.4 µM] (inactive) | 
O=C(O)[C@@H](c1ccccc1)[C@@H](C(=O)O)c1ccccc1 | 8.57% [at 11.4 µM] (inactive) | 
CC1CCN(CCOc2cc(Cl)ccc2Cl)CC1 |  | 7.08 µM (active)
N#C/C(=C\c1cccs1)C(=O)NCC1CCCO1 (centres undefined) | -16.4% (inactive) | 
O=C(N[C@@H](c1ccccc1)[C@@H]1C[C@H]1C(=O)NCc1ccccn1)OCc1ccccc1 |  | 7.94 µM (active)
N#CCCn1c(=O)c(-c2ccc(F)cc2)nc2cnc(OCc3ccccc3)nc21 | 15.8% (inactive) | 
Cc1ccc(S(=O)(=O)N[C@@H]2COC(=O)C/C=C\[C@H](C)COC(=O)N[C@@H](C)C(=O)C/C=C\[C@H]2C)cc1 | -6.82% [at 11.4 µM] (inactive) | 
COc1ccc([C@@H]2Sc3ccccc3N(CCN(C)C)C(=O)[C@@H]2OC(C)=O)cc1 | 11.9% (inactive) | 
COc1ccc(C(=O)NNC(=O)Cc2ccc(-c3ccccc3)cc2)cc1OC | -4.13% (inactive) | 
COc1ccc(-n2c(=O)c(-c3ccc(Cl)cc3)nc3cnc(N4CCOCC4)nc32)cc1 |  | 25.1 µM (active)
CN(C)C(=O)c1ccc(-c2nccc(NCc3cccnc3)n2)cc1 | -1.41% (inactive) | 
c1cncc(-c2ccc3ncnc(NC4CCNCC4)c3c2)c1 | -7.83% (inactive) | 
N#Cc1c(N2CCN(C(=O)c3ccccc3Cl)CC2)nc(-c2ccccc2)c2c1CCCC2 |  | 3.98 µM (active)
CCC(CC)C(=O)NCc1ccc2c(c1)cc(C)n2C |  | 14.1 µM (active)
CCCCCCc1nc2ccccc2c(=O)n1NC(=O)c1c(O)c2c(n(CC(C)C)c1=O)CCCC2 |  | 5.62 µM (active)
O=C1c2ccccc2C(=O)c2c(NC3CCCCC3)ccc(Nc3ccc(S(=O)(=O)O)cc3)c21 |  | 3.98 µM (active)
COCCNc1nc(SCc2ccccc2)nc2sc3c(c12)CCC3 |  | 4.47 µM (active)
O=C(CS(=O)c1cccc(C(F)(F)F)c1)Nc1ccccc1Cl (centres undefined) |  | 2.82 µM (active)
Cc1nn(C(=O)c2ccco2)c(C)c1Sc1ccccc1 |  | 6.31 µM (active)

Structure (SMILES) | activity, negative = inhibition | AC50
CN(C)CC(CN(C)C)c1ccccn1 | 4.36% [at 11.4 µM] (inactive) | 
CC(C)CN1CCC2(CC1)CCN(C(=O)c1cccn1C)CC2 | 28.4% (inactive) | 
O=C(c1cnccn1)N1CCC2(CC1)CN(Cc1cc(C(F)(F)F)cc(C(F)(F)F)c1)C2 | -28.5% (inactive) | 
COc1cc(/C=C(\C#N)C(N)=O)cc(CSc2nc3ccccc3s2)c1O |  | 3.16 µM (active)
C[N+]1(CCC(=O)c2ccco2)CC2CCC(CC2)C1 (centres undefined) | -31.3% [at 11.4 µM] (inactive) | 
C1CNCCOCCNCCN1 |  | inactive
S=C(NCCSCc1c(Cl)cccc1Cl)Nc1ccccc1 |  | 1.41 µM (active)
COc1cccc(Nc2ncc3ncc(=O)n(C4CC4)c3n2)c1 | -14% (inactive) | 
COc1ccc2[nH]cc(CCNc3nc(-c4cccnc4)nc4ccccc34)c2c1 |  | 0.501 µM (active)
CC(C)NC(=O)N1CC[C@@]2(CCCN(C(=O)c3cccn3C)C2)C1 | 23% (inactive) | 
NS(=O)(=O)c1ccc(NCc2nc3ccccc3[nH]2)cc1 | 39.2% [at 11.4 µM] (inactive) | 
O=C(c1ccccc1)c1ccc(OCCn2cnc3ccccc3c2=O)cc1 |  | 1.58 µM (active)
O=C1OCCC1Sc1nnc(-c2ccc(O)cc2)o1 (centres undefined) |  | 10 µM (active)
COc1ccc(COC(=O)N/N=C2/C[C@@H](O)[C@@H](O)[C@@H]3[C@@H]4C(=O)N([C@@H](C)c5ccccc5)C(=O)[C@H]4CC[C@H]23)cc1 | 1.27% [at 11.4 µM] (inactive) | 
Cc1cc(C)n(-c2nc3ccccc3c(=O)n2OCc2ccc(Cl)cc2)n1 |  | 0.398 µM (active)
O=C(O)[C@@H]1CCCNC1 | -17.7% [at 25.6 µM] (inactive) | 
O=C(NCc1ccccc1)C(c1cccs1)N(Cc1cccs1)C(=O)c1cnccn1 (centres undefined) |  | 3.55 µM (active)
O=C1c2ccccc2C(=O)N1CCCSc1ccccc1 |  | 0.631 µM (active)
O=C(Cc1cccs1)N1CCC(c2nc3c(nnn3Cc3ccccc3Cl)c(=O)[nH]2)CC1 |  | 2 µM (active)
O=C(CCCn1c(=S)[nH]c2ccc(Br)cc2c1=O)NCC1CCCO1 (centres undefined) |  | 3.55 µM (active)
COC(=O)c1ccc(N2CCN(CC(=O)c3ccc(-c4ccccc4)cc3)CC2)c([N+](=O)[O-])c1 |  | 5.01 µM (active)
C[C@@H](/C=C\c1cccc(Oc2ccc(F)cc2)c1)N(O)C(N)=O |  | 3.98 µM (active)
CCOC(=O)C1=C(COc2ccc(F)cc2Cl)NC(=O)NC1c1cc(C)ccc1C (centres undefined) |  | 7.08 µM (active)

Structure (SMILES) | activity, negative = inhibition | AC50
Cc1ccc(NC(=O)NNS(=O)(=O)c2ccc(Br)cc2)cc1 | -18.6% (inactive) | 
CC(C)C(O)(C#CCN1CCCC1)c1ccccc1 (centres undefined) |  | 10 µM (active)
COc1ccc(-c2nc3cnc(N4CCOCC4)nc3n(CCc3ccccc3)c2=O)cc1 | -39.4% (inactive) | 
O=C(O)[C@@H]1[C@@H](C(=O)NCc2ccncc2)[C@@H]2C=C[C@@H]1O2 | 9.32% [at 11.4 µM] (inactive) | 
Cn1c(=O)c(-c2cc(F)cc(F)c2)nc2cncnc21 | -31.9% (inactive) | 
CN[C@H](CC(=O)O)C(=O)O |  | inactive
CC(C)c1ccc(-c2nnn(CCC(=O)O)n2)cc1 | -25.8% (inactive) | 
Clc1ccccc1-c1nc(NCc2cccs2)c2ccccc2n1 |  | 7.94 µM (active)
COc1cc(OC)c(C2C(C(=O)O)c3ccccc3C(=O)N2C)cc1OC (centres undefined) | -21.6% (inactive) | 
CC(C)=CCC/C(C)=C/CO/N=C1/C[C@@H](O)[C@@H](O)[C@@H]2[C@H]3C(=O)N(c4ccc(F)cc4F)C(=O)[C@@H]3CC[C@H]12 | -33.8% [at 11.4 µM] (inactive) | 
C/C(CCC(=O)OC[C@@H]1O[C@H](C#Cc2ccccc2)C=C[C@@H]1Oc1ccc(C)cc1)=N/OC[C@@H](C)[C@H](OCc1ccccc1)C(C)C | -30.1% [at 11.4 µM] (inactive) | 
COc1ccc(-n2c(=O)c(-c3cccs3)nc3cnc(N4CCNCC4)nc32)cc1 |  | inactive
O=C1C=C(NCCc2cc(Br)c(O)c(Br)c2)C(=O)c2ncccc21 |  | 0.501 µM (active)
O=C(Nc1ccccc1C(=O)NCC1CCCO1)c1ccc(Cl)cc1Cl (centres undefined) |  | 14.1 µM (active)
O=C(CCN1C(=O)c2cccc3cccc(c23)C1=O)N1CCN(Cc2ccc3c(c2)OCO3)CC1 |  | 1.58 µM (active)
COC(=O)c1ccc(C(NC(=O)c2ccccc2)[C@]2(C)C[C@H]2C2CCCCC2)cc1 (some centres undefined) |  | 2.51 µM (active)
Cc1[nH]c2ccccc2c1/C=C/c1cc[n+](C)cc1 | -13.1% (inactive) | 
O=P(O)(CCP(=O)(O)c1ccccc1)c1ccccc1 | 2.23% [at 11.4 µM] (inactive) | 
CCCn1c(C)nc2c(c1=O)c1nc3ccccc3nc1n2CCC1=CCCCC1 |  | 8.91 µM (active)
ClC(=Nc1cccc2ccccc12)N(c1ccccc1)c1ccccc1 |  | 2.51 µM (active)
Cc1nc2ccc3nc(NC(=O)c4ccc(S(=O)(=O)N5CCOCC5)cc4)sc3c2s1 | -28.8% (inactive) | 
O=S(=O)(c1ccccc1)N1CCCC1c1nc2ccccc2s1 (centres undefined) |  | 4.47 µM (active)
COC(=O)c1ccccc1N/C=C1\CCc2c(c(C)nn2-c2ccccn2)C1=O |  | 1.26 µM (active)

Structure (SMILES) | activity, negative = inhibition | AC50
CC(=O)C1=C(NC(=O)c2ccc(F)cc2)CC2C1C2(C)C (centres undefined) |  | 3.16 µM (active)
Cn1cnnc1SCC(=O)n1c2ccccc2c2ccccc21 |  | 8.91 µM (active)
Cc1cccc(C)c1NC(=O)CS(=O)CC(=O)Nc1ccc(F)cc1F (centres undefined) | -53.4% (inactive) | 
CCOC(=O)c1oc2ccccc2c1NC(=O)c1cc(OC)cc(OC)c1 |  | 25.1 µM (active)
O=c1[nH]c(=O)n(Cc2ccco2)c2c1C(C(F)(F)F)(C(F)(F)F)N=C(CCC1CCCCC1)N2 | -14.8% (inactive) | 
O=C(Nc1cccc(Br)c1)/C(=C\c1cccnc1)NC(=O)c1ccco1 | -17.1% (inactive) | 
N=C(c1ccc2ccccc2c1)c1ccccc1Cc1ccccc1 |  | 3.98 µM (active)
COC(=O)CSc1nnc(CNc2ccc(Cl)cc2)n1-c1ccccc1 |  | 5.01 µM (active)
O=C(NNc1nc2ccccc2s1)c1ccccc1F |  | 11.2 µM (active)
CC(=O)N1CCC2(CC1)CN(Cc1ccccc1)C2 | 8.15% (inactive) | 
COC(=O)N1CCC2(CC1)CCN(C(c1ccccc1)c1ccccc1)CC2 | -44.4% (inactive) | 
COc1cccc(-c2nccc(N(C)Cc3ccco3)n2)c1 |  | 5.01 µM (active)
O=C(O)c1nnsc1COCc1ccccc1 | 2.27% [at 11.4 µM] (inactive) | 
CCN(CC)C(=O)CCNS(=O)(=O)c1ccc(C)cc1 |  | 5.01 µM (active)
Clc1ccc2c(NCCNc3ccnc4cc(Cl)ccc34)ccnc2c1 | -22.5% [at 11.4 µM] (inactive) | 
CCC(CC)C(=O)c1c[nH]c(C(=O)NCCCN2CCOCC2)c1 | 17.8% (inactive) | 
CN1CCN(CC(=O)N2c3ccccc3Sc3cc4ccccc4cc32)CC1 | -1.84% [at 11.4 µM] (inactive) | 
COC(=O)C1=C(C)NC(C)=C([N+](=O)[O-])[C@@H]1c1ccccc1C(F)(F)F |  | 0.126 µM (active)
COc1cccc(/C(O)=C2/C(=O)C(=O)N(Cc3cccnc3)C2c2ccco2)c1 (centres undefined) |  | 14.1 µM (active)
NC(N)=NC(=O)Cc1c(Cl)cccc1Cl |  | inactive and 251 nM (active)
